Measurements from the OligoGym collection.
Note: reference of the scale not given here.

What follows are sequences tested against EPHX2 (assay: pooled miR-30 sensor sort-seq; sequence = guide strand). Conditions: shRNA.
TTTTATGGAGAAATTCTTGGGG was tested, and the sensor-assay potency score (higher = more potent) was 0.765.
TATTCTTCTATTTCGGGAGGAG was tested, and the sensor-assay potency score (higher = more potent) was 0.331.
In the case of TGCAATATTCTTCTATTTCGGG, the sensor-assay potency score (higher = more potent) is reported as -0.612.
Work on TTCCATGCAATATTCTTCTATT yielded a sensor-assay potency score (higher = more potent) of -0.473.
For TTTGATACTCTCCAAAGGGGAC, the sensor-assay potency score (higher = more potent) was -0.915.
TCGCTTGCTCTGAAGAGGCTTT gave a sensor-assay potency score (higher = more potent) of -0.734.
With TTAGAGGACCTCTGAAACCAGA the sensor-assay potency score (higher = more potent) was -0.75.
Work on TGGTTCTTGGAAGTAGAGCTGG yielded a sensor-assay potency score (higher = more potent) of -0.725.
TCTCTCAGCACGGTCGTCCAGC showed a sensor-assay potency score (higher = more potent) of -0.771.
In the case of TATCAGGAAGTCAAAGTGCATC, the sensor-assay potency score (higher = more potent) is reported as -1.33.
Sequence TAGTGAATCCTTTCTTCCTGAG has a sensor-assay potency score (higher = more potent) of -0.285.
TTTATGGAGAAATTCTTGGGGA showed a sensor-assay potency score (higher = more potent) of 0.378.
Work on TCCAAGAATACCAACTCTCGGG yielded a sensor-assay potency score (higher = more potent) of -1.01.
AACTGCTGCACATAGAACTGGA was tested, and the sensor-assay potency score (higher = more potent) was -0.354.
TTCAGCTCACACATCAGCTGGG showed a sensor-assay potency score (higher = more potent) of 0.39.
TCTCCTTACATAACACTTCCAT showed a sensor-assay potency score (higher = more potent) of -0.551.
With TTGGATTGCAAGAGGTCGGCAG the sensor-assay potency score (higher = more potent) was -0.532.
TTCTTGGAAGTAGAGCTGGTAA showed a sensor-assay potency score (higher = more potent) of -0.749.
TCTGAAACCAGACTTCTTGAAC was tested, and the sensor-assay potency score (higher = more potent) was -0.948.
